Data: PubChem BioAssay AID1159580 (chemical genetic matrix, 2015)
Where “and” joins values, the source holds several entries; their conditions need not be identical. Identical values can stand only once. About 2,000 (36%) of roughly 5,500 compounds were called active. About 18% were inconclusive and are not listed. This is one part of the list. Unmarked numbers belong to inactive results. Rule as the data show it: active = normalized growth mostly below about 0.91 (no sharp cut-off); inconclusive = no clear call, values can overlap the other calls; inactive = mostly above about 0.92.

Experiment: chemical genetic growth profiling, strain panel (AID 1159580);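 also: tested at 20 µM; growth read once vehicle control cultures reached saturation at 30 °C; 1 = growth at the plate median or of vehicle wells; lower values mean less growth of the strain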
Details: S. cerevisiae deletion strains, growth OD

O=C1OC(c2ccc(O)cc2)(c2ccc(O)cc2)c2ccccc21
normalized growth (locus YAL013W, strain DEP1, hits give low values): 0.999
normalized growth (locus YAL021C, strain ccr4, hits give low values): 0.977
normalized growth (locus YAL026C, strain drs2, hits give low values): 0.978
normalized growth (locus YAL030W, strain snc1, hits give low values): 0.994
normalized growth (locus YBL061C, strain skt5, hits give low values): 0.984
normalized growth (locus YBR009C, strain hhf1, hits give low values): 0.988
normalized growth (locus YBR021W, strain FUR4, hits give low values): 1.01
normalized growth (locus YBR023C, strain chs3, hits give low values): 0.994
normalized growth (locus YBR171W, strain sec66, hits give low values): 0.981
normalized growth (locus YBR229C, strain ROT2, hits give low values): 0.997
normalized growth (locus YBR231C, strain swc5, hits give low values): 0.974
normalized growth (locus YBR279W, strain paf1, hits give low values): 0.988
normalized growth (locus YCL011C, strain gbp2, hits give low values): 0.968
normalized growth (locus YCL016C, strain dcc1, hits give low values): 1.01
normalized growth (locus YCL029C, strain bik1, hits give low values): 0.972
normalized growth (locus YCL061C, strain MRC1, hits give low values): 1
normalized growth (locus YCL069W, strain vba3, hits give low values): 0.969
normalized growth (locus YCR088W, strain abp1, hits give low values): 1
normalized growth (locus YDL005C, strain med2, hits give low values): 0.97
normalized growth (locus YDL035C, strain GPR1, hits give low values): 0.986
normalized growth (locus YDL040C, strain nat1, hits give low values): 0.986
normalized growth (locus YDL074C, strain BRE1, hits give low values): 0.98
normalized growth (locus YDL101C, strain DUN1, hits give low values): 0.98
normalized growth (locus YDL134C, strain PPH21, hits give low values): 0.989
normalized growth (locus YDL185W, strain tfp1, hits give low values): 0.954
normalized growth (locus YDL192W, strain arf1, hits give low values): 0.974
normalized growth (locus YDR001C, strain nth1, hits give low values): 0.965
normalized growth (locus YDR069C, strain doa4, hits give low values): 0.959
normalized growth (locus YDR101C, strain arx1, hits give low values): 0.973
normalized growth (locus YDR137W, strain rgp1, hits give low values): 0.976
normalized growth (locus YDR150W, strain NUM1, hits give low values): 1
normalized growth (locus YDR159W, strain sac3, hits give low values): 0.969
normalized growth (locus YDR162C, strain NBP2, hits give low values): 0.992
normalized growth (locus YDR195W, strain ref2): 0.973
normalized growth (locus YDR297W, strain sur2, hits give low values): 0.996
normalized growth (locus YDR318W, strain mcm21, hits give low values): 0.949
normalized growth (locus YDR334W, strain swr1, hits give low values): 0.897 (active)
normalized growth (locus YDR335W, strain msn5, hits give low values): 0.97
normalized growth (locus YDR388W, hits give low values): 0.973
normalized growth (locus YDR392W, strain spt3, hits give low values): 0.958
normalized growth (locus YDR502C, strain sam2, hits give low values): 0.96
normalized growth (locus YEL003W, strain gim4, hits give low values): 0.964
normalized growth (locus YEL037C, strain rad23, hits give low values): 0.983
normalized growth (locus YEL061C, strain CIN8 (second series), hits give low values): 0.962
normalized growth (locus YEL061C, strain CIN8, hits give low values): 0.996
normalized growth (locus YER015W, strain faa2, hits give low values): 0.977
normalized growth (locus YER016W, strain bim1, hits give low values): 0.984
normalized growth (locus YER110C, hits give low values): 0.971
normalized growth (locus YER111C, strain swi4, hits give low values): 0.995
normalized growth (locus YER155C, strain BEM2 (second series), hits give low values): 0.826 (active)
normalized growth (locus YER155C, strain BEM2, hits give low values): 0.994
normalized growth (locus YER167W, strain BCK2, hits give low values): 0.997
normalized growth (locus YFR010W, strain ubp6, hits give low values): 0.975
normalized growth (locus YGL078C, strain dbp3, hits give low values): 0.984
normalized growth (locus YGL086W, strain mad1, hits give low values): 0.992
normalized growth (locus YGL167C, strain pmr1, hits give low values): 0.983
normalized growth (locus YGL173C, strain kem1, hits give low values): 0.996
normalized growth (locus YGL227W, strain vid30, hits give low values): 0.987
normalized growth (locus YGL240W, strain doc1, hits give low values): 0.965
normalized growth (locus YGL248W, strain PDE1, hits give low values): 0.996
normalized growth (locus YGL253W, strain hxk2, hits give low values): 0.969
normalized growth (locus YGR135W, strain pre9, hits give low values): 0.964
normalized growth (locus YGR252W, strain gcn5, hits give low values): 1.03
normalized growth (locus YHR013C, strain ard1, hits give low values): 0.954
normalized growth (locus YHR027C, strain rpn1, hits give low values): 0.982
normalized growth (locus YHR030C, strain SLT2, hits give low values): 0.986
normalized growth (locus YHR079C, strain IRE1 (second series), hits give low values): 0.96
normalized growth (locus YHR079C, strain IRE1, hits give low values): 0.953
normalized growth (locus YHR094C, strain hxt1, hits give low values): 0.971
normalized growth (locus YHR129C, strain ARP1, hits give low values): 0.995
normalized growth (locus YHR142W, strain chs7, hits give low values): 0.977
normalized growth (locus YHR200W, strain rpn10, hits give low values): 0.967
normalized growth (locus YIL066C, strain RNR3, hits give low values): 0.996
normalized growth (locus YIL073C, strain SPO22, hits give low values): 0.844
normalized growth (locus YIL125W, strain kgd1, hits give low values): 0.956
normalized growth (locus YIR030C, strain dcg1, hits give low values): 0.985
normalized growth (locus YJL092W, strain hpr5, hits give low values): 0.995
normalized growth (locus YJL095W, strain BCK1 (second series), hits give low values): 0.977
normalized growth (locus YJL095W, strain BCK1, hits give low values): 1.04 and 0.981
normalized growth (locus YJL115W, strain asf1, hits give low values): 0.972
normalized growth (locus YJL129C, strain trk1, hits give low values): 0.949
normalized growth (locus YJL134W, strain LCB3, hits give low values): 0.988
normalized growth (locus YJL154C, strain vps35, hits give low values): 0.972
normalized growth (locus YJL164C, strain tpk1, hits give low values): 0.987
normalized growth (locus YJL166W, strain qcr8, hits give low values): 0.983
normalized growth (locus YJL168C, strain set2, hits give low values): 0.974
normalized growth (locus YJL187C, strain SWE1 (second series), hits give low values): 0.991
